Laboratory results reported in PubChem BioAssay.
Active and inactive are the calls of the source.

What was measured:
[1] = binders of probe aFSTL3 on microarray, primary screen, stem cell growth factor project, biochemical, small-molecule microarray, fluorescence 635/667 (AID 1064); settings: higher = more signal;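 note: measures binding of the biotinylated anti-FSTL3 antibody to printed compounds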
[2] = binders from COS7 lysate, DM2A8 probe, primary screen, torsin A project, cell lysate, small-molecule microarray, fluorescence 635/667 (AID 1065); settings: higher = more signal, COS7 lysate expressing mutant human TOR1A
[3] = binders of probe aFGF2 on microarray, primary screen, stem cell growth factor project, biochemical, small-molecule microarray, fluorescence 635/667 (AID 1067); settings: higher = more signal;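 note: measures binding of biotinylated aFGF2 protein to printed compounds on slides; z-score merges feature fluorescence and signal-to-noise across triplicate slides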
[4] = binders of probe aFGF10 on microarray, primary screen, stem cell growth factor project, biochemical, small-molecule microarray, fluorescence 635/667 (AID 1071); settings: higher = more signal;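 note: score merges 667 nm spot intensity and signal to noise from triplicate slides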
[5] = target: Neurogenic locus notch homolog protein 2 (Homo sapiens) (UniProt Q04721); assay: Notch2 binders on small-molecule microarrays, primary screen, biochemical, small-molecule microarray, 635 nm fluorescence, stem cell growth factors (AID 1073); settings: Notch2 binding, higher = more signal
[6] = target: Pro-neuregulin-1, membrane-bound isoform (Homo sapiens) (UniProt Q02297); assay: NRG1 binders on small-molecule microarrays, primary screen, psychiatric disease protein project, biochemical, small-molecule microarray, fluorescence 635/667 (AID 1075); settings: NRG1 binding, 635 nm fluorescence, higher = more signal;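 note: score combines 667 nm spot fluorescence with signal to noise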
[7] = system: Neuregulin-1 EGF-like domain; assay: binders of neuregulin-1 EGF-like domain, primary screen, biochemical, small-molecule microarray, 635 nm fluorescence (AID 1081); settings: small-molecule microarray binding, higher = more signal;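 note: binding of the protein to compounds printed on small-molecule microarray slides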
[8] = FRG1 promoter luciferase signal modulators, primary screen, FRG1 inhibition for FSHD, cell-based, C2C12 myotubes, firefly/Renilla luciferase, luminescence (AID 1084); settings: higher = more signal, called active from +8 up or from −8 down
[9] = binders of probe aFST on microarray, primary screen, stem cell growth factor project, biochemical, small-molecule microarray, fluorescence 635/667 (AID 1086); settings: higher = more signal;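 note: score merges 667 nm fluorescence with signal-to-noise of each printed compound spot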
[10] = binders of probe aHhip on microarray, primary screen, stem cell growth factor project, biochemical, small-molecule microarray, fluorescence 635/667 (AID 1087); settings: higher = more signal;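 note: score merges spot fluorescence at 667nm with spot signal to noise ratio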

Chain of Pro-neuregulin-1, membrane-bound isoform (Homo sapiens) (Q02297 whole entry, looked up, the tested form may be a part, canonical isoform): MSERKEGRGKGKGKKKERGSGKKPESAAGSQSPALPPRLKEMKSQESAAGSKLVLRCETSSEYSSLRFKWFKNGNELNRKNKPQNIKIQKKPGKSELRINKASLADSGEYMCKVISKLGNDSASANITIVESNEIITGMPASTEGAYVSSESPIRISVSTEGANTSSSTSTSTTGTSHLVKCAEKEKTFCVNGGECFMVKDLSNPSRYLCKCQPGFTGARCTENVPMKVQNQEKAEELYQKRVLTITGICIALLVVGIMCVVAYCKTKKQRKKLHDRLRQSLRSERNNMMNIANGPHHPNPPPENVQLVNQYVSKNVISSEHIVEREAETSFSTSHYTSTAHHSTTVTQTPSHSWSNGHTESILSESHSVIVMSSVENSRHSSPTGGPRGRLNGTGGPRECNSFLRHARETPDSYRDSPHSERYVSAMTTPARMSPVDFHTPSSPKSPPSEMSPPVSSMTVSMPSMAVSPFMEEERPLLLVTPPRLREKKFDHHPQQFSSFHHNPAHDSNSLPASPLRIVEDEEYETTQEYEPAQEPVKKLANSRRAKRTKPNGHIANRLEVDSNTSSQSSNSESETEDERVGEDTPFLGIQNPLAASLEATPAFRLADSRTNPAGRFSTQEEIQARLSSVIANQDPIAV
Chain of Neurogenic locus notch homolog protein 2 (Homo sapiens) (Q04721 whole entry, looked up, canonical isoform): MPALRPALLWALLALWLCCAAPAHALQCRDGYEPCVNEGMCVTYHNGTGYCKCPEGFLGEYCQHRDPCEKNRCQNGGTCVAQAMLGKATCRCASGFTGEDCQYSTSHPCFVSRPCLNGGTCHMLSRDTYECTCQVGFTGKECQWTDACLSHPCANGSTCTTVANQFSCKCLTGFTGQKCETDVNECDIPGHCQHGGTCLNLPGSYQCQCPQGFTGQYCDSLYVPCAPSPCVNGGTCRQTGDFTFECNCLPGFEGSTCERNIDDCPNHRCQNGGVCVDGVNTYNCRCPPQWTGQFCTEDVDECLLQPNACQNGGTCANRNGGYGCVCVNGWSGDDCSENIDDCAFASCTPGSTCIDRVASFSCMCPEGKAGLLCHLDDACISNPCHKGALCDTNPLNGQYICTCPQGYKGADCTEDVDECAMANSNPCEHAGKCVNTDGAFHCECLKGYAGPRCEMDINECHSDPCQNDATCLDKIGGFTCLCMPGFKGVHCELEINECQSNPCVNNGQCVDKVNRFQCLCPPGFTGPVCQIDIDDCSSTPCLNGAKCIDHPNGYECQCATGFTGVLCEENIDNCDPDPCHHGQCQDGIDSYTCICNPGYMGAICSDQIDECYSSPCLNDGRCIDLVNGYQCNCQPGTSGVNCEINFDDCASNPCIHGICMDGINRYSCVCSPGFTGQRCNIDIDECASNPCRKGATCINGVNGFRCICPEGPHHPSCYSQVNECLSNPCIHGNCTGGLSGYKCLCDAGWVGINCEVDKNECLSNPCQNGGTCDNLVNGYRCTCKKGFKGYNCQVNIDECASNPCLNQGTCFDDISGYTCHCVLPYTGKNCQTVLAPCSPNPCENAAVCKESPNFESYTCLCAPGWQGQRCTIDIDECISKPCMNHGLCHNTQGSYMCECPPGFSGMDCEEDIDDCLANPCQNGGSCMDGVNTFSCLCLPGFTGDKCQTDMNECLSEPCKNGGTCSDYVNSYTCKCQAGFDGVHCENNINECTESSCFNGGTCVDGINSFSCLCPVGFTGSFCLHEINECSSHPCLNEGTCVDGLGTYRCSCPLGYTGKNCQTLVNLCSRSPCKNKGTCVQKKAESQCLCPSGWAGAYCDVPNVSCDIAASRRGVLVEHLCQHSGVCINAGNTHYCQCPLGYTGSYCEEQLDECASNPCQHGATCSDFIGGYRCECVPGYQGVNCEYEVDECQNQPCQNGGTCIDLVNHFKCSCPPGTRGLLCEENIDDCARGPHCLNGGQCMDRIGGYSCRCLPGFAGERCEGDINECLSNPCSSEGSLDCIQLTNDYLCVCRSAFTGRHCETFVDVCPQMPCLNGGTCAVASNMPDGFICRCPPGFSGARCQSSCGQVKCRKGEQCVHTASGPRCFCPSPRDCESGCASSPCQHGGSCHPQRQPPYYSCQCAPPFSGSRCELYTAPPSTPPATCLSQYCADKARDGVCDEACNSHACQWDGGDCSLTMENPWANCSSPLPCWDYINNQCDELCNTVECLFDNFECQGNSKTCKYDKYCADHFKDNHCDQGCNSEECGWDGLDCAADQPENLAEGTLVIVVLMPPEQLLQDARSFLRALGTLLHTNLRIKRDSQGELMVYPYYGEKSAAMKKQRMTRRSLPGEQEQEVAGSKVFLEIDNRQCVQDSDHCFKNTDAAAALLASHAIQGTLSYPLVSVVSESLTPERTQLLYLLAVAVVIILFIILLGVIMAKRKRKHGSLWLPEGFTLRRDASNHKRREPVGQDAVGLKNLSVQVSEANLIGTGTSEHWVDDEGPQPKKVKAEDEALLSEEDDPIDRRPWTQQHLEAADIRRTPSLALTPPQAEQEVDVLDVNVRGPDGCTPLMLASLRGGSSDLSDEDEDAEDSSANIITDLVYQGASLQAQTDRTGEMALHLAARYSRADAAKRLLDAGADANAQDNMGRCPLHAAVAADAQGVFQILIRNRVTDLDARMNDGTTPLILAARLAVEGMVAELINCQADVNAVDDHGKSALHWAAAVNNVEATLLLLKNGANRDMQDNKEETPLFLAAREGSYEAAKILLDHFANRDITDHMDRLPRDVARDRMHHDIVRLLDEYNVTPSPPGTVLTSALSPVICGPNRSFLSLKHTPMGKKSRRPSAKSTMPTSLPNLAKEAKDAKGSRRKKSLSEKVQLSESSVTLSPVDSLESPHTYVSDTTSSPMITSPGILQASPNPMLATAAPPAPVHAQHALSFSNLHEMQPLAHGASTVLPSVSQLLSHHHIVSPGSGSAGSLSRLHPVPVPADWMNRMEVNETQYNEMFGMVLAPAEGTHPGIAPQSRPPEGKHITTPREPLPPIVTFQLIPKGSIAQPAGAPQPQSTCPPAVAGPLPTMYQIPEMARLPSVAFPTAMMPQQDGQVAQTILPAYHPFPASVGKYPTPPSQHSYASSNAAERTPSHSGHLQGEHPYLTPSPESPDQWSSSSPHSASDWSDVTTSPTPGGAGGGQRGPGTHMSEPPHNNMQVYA

Structure (SMILES) | composite z-score [1] | composite z-score [2] | composite z-score [3] | composite z-score [4] | composite z-score [5] | composite z-score [6] | composite z-score [7] | z-score [8] | composite z-score [9] | composite z-score [10]
COc1ccc([Si](C)(C)[C@@H]2[C@@H](CCO)O[C@]3(C(=O)N(Cc4ccccc4)c4ccc(N5CCOC5=O)cc43)[C@H]2C)cc1 | -0.142 | 0.682 | -0.0346 | 0.65 | 0.545 | 0.69 | 0.951 | -4.48 (inactive) | 0.152 | -0.226
CC(=O)NCCCC[C@@H]1NC(=O)[C@@H]2C[C@H](C(=O)NCCCCCN)[C@H](c3ccc(O)cc3)N2C1=O | 0.95 | 1.25 | 0.088 | 0.864 | 0.702 | 0.995 | 1.43 | 0.604 (inactive) | 0.491 | -0.334
CCCCCC1=C2CNC(C)(C(=O)OC)C=C2C(C)C1=O (stereo not given) | 0.59 | -0.414 | -0.0676 | 0.0477 | 0.363 | 1.07 | 0.972 | 1.78 (inactive) | 0.0861 | 0.376
[N-]=[N+]=Nc1ccccc1C[C@@]1(C(=O)N2CCOCC2)N=C(c2ccc(OCCCO)cc2)O[C@@H]1c1ccccc1 | -0.4 | -0.121 | 0.0324 | 1.11 | 1.3 | 1.06 | 1.18 | -3.93 (inactive) | 1.71 | -0.112
CC1CC/C=C\[C@H]2OC34C=CCN(Cc5ccccc5)C(=O)[C@H]3N(C(CO)C(C)C)C(=O)[C@@H]4C2C(=O)O1 (stereo not given in full) | 0.342 | -0.153 | -0.049 | -0.0095 | -0.68 | 0.491 | 1.39 | 1.32 (inactive) | -0.368 | -0.0169
CN(C)C(=O)[C@]1(Cc2ccccc2CN=[N+]=[N-])N=C(c2ccc(OCCCO)cc2)O[C@@H]1c1ccccc1 | 0.168 | -0.242 | 0.0577 | 0.863 | 0.666 | 1.62 | 0.96 | -3.49 (inactive) | 0.694 | -0.0618
CC1CC/C=C\[C@H]2OC34C=CCN(c5ccc6ccccc6c5)C(=O)[C@H]3N(CCCO)C(=O)[C@@H]4C2C(=O)O1 (stereo not given in full) | 0.932 | -0.541 | -0.188 | -1.25 | -0.746 | 1.19 | -0.459 | 2.62 (inactive) | -0.757 | -0.19
CN(C)CCCCCCNC(=O)[C@@H]1C[C@@H]2C(=O)N3CCC[C@H]3C(=O)N2[C@@H]1c1cccc(OCCO)c1 | 0.117 | 2.09 | 0.1 | 1.11 | 0.623 | 0.755 | 1.48 | 3.21 (inactive) | 0.518 | -0.0296
CCCCC(CC)C(O)C1C=CC2C(=O)N(C)C(=O)C2N1Nc1ccccc1 (stereo not given) | -0.245 | 0.0145 | -0.0454 | 0.264 | 0.846 | 0.517 | 1.16 | -0.373 (inactive) | 0.388 | -0.0994
C=CC[C@]1(C(=O)N2CCOCC2)COC(c2ccc(OCCCO)cc2)=N1 | 0.0944 | 1.47 | 0.075 | -0.151 | 0.0759 | 1.52 | 1.39 | 0.683 (inactive) | 0.219 | -0.249
COCCOC(=O)N1C(=O)[C@@]2(c3cc(C#CC4(O)CCCCCC4)ccc31)[C@H](C(=O)N1CCc3cc(OC)c(OC)cc3C1)[C@H]1C(=O)O[C@H](c3ccccc3)[C@H](c3ccccc3)N1[C@@H]2c1ccc(OCCO)cc1 | -0.409 | 0.502 | 0.0088 | 0.467 | 1.24 | 0.675 | 1.18 | 1 (inactive) | 0.198 | -0.0994
COc1ccc([Si](C)(C)[C@@H]2[C@@H](CC(=O)N(CCO)Cc3ccccc3)O[C@]3(C(=O)N(Cc4cccc(N5CCCCC5=O)c4)c4ccccc43)[C@H]2C)cc1 | 0.0001 | 0.585 | -0.0019 | 0.212 | 0.185 | 1.72 | 1.23 | 0.306 (inactive) | 0.222 | -0.181
C=CCC(OC(C)=O)[C@@H]1[C@@H](N(Cc2ccc(-c3cccc(C(F)(F)F)c3)o2)C(=O)c2ccc(-c3ccccc3)cc2)c2cc(OCCCO)ccc2N1C(=O)Cc1ccc2ccccc2c1 (stereo not given in full) | -0.414 | -0.732 | -0.0454 | -0.342 | -0.753 | -0.337 | -0.0291 | -0.0069 (inactive) | 1.09 | 0.0156
NC(=O)[C@H]1[C@@H]2C(=O)O[C@@H](c3ccccc3)[C@@H](c3ccccc3)N2[C@@H](c2ccc(OCCO)cc2)[C@]12C(=O)Nc1ccc(C#CCCO)cc12 | 0.127 | 0.685 | -0.0524 | 0.715 | 0.874 | 0.874 | 1.02 | 1.7 (inactive) | 0.232 | -0.275
COc1ccc([Si](C)(C)[C@@H]2[C@@H](CCO)O[C@]3(C(=O)N(Cc4cccc(NC(=O)[C@H](C)O)c4)c4ccccc43)[C@H]2C)cc1 | -0.328 | 0.263 | -0.053 | 1.23 | 0.487 | 1.07 | 1.14 | -3.53 (inactive) | 0.146 | -0.249
[N-]=[N+]=NCc1ccccc1[C@H]1OC(c2ccc(OCCCO)cc2)=N[C@@]1(Cc1ccccc1N=[N+]=[N-])C(=O)NCC(O)CO (stereo not given in full) | -0.0235 | 0.651 | 0.0342 | 0.867 | 1.24 | 1.68 | 1.13 | 1.5 (inactive) | 1.43 | -0.31
COCCOC(=O)N1C(=O)[C@@]2(c3ccccc31)[C@H](C(=O)NC[C@H](O)c1ccccc1)[C@H]1C(=O)O[C@H](c3ccccc3)[C@H](c3ccccc3)N1[C@@H]2c1ccc(O)cc1 | -0.19 | 0.23 | 0.0017 | 0.941 | 1.55 | 0.57 | 1.25 | -0.677 (inactive) | 0.839 | 0.689
C=CCNC(=O)[C@@H]1[C@H]2C(=O)O[C@H](c3ccccc3)[C@H](c3ccccc3)N2[C@H](c2ccccc2OCCO)[C@@]12C(=O)Nc1ccc(C#CCC(C(=O)OC)C(=O)OC)cc12 | -0.44 | 0.491 | -0.116 | 0.422 | 0.894 | 1.39 | 1.28 | 1.1 (inactive) | -0.437 | -0.347
CN1C(=O)C2C=CC(C(O)c3cccn3C)N(Nc3ccc([N+](=O)[O-])cc3[N+](=O)[O-])C2C1=O (stereo not given) | 0.108 | -0.0125 | 0.157 | 0.162 | 1.05 | 0.392 | 0.828 | 0.351 (inactive) | 0.477 | -0.0631
N#Cc1ccc(NN2C(C(O)c3ccc(Br)cc3)C=CC3C(=O)N(c4ccccc4)C(=O)C32)cc1 (stereo not given) | 1.36 | 0.288 | 0.254 | 0.73 | 1.58 | 1.74 | 0.976 | -2.87 (inactive) | 0.907 | -0.182
COC(=O)[C@@]1(Cc2ccc(OC)cc2)[C@H]2c3cc(C(=O)N(C)C)n(Cc4ccc(OC(F)(F)F)cc4)c3C[C@H]2CN1C(=O)c1ccccc1 | 0.363 | -0.468 | -0.121 | -0.0332 | 1.58 | 1.39 | 1.44 | 2.88 (inactive) | 0.575 | 0.276
O=C1OCCC/C=C\[C@H]2OC34C=CCN(c5ccc6ccccc6c5)C(=O)[C@H]3N(CCO)C(=O)[C@@H]4C12 (stereo not given in full) | 0.24 | -0.514 | -0.159 | -0.818 | -1.23 | 1.6 | 1.04 | 0.751 (inactive) | -0.667 | -0.423
O=C(NCCN1CCOCC1)[C@@H]1c2ccccc2C(=O)N(Cc2ccccc2Cl)[C@H]1c1ccc(CO)cc1 | -0.138 | -0.483 | -0.15 | -0.758 | -0.922 | 0.923 | 1.32 | -2.41 (inactive) | 0.263 | -0.391
C=CC[C@@H](OC(=O)Nc1ccc(OC)cc1)c1ccc(O)c(F)c1 | 0.93 | 0.141 | -0.141 | -0.97 | -1.43 | 0.952 | 1.13 | 6.36 (inactive) | -0.535 | -0.216
NCCCCCCNC(=O)[C@@H]1C[C@@H]2C(=O)N[C@@H](CCCCN)C(=O)N2[C@@H]1c1ccc(O)cc1 | 0.208 | 0.301 | -0.0313 | 0.469 | 0.147 | 2.01 | 1.25 | 0.598 (inactive) | 0.077 | -0.149
CC1CC/C=C\[C@H]2OC34C=CCN(C(C)(C)C)C(=O)[C@H]3N(CCCCCO)C(=O)[C@@H]4C2C(=O)O1 (stereo not given in full) | -0.108 | -0.688 | -0.172 | -0.817 | -1.57 | 0.299 | 0.479 | -0.0661 (inactive) | -0.581 | -0.261
